Compound activity from PubChem.
VP16 counter – inhibits Gal4-VP16 luciferase reporter, ROR gamma counter-screen; Drosophila S2 Gal4-VP16 UAS-luciferase, luminescence, 20 h; Potency, µM (series often up to 53.6 µM), actives largely listed as inhibitors; 3.5% of 310,000 active; AID 2546;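 also: Gal4-VP16 expression switched on by copper sulfate through the metallothionein promoter; nearly all actives have a fitted effect of over 50% in size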
DT40 TDP1 no CPT – qHTS for Inhibitors of human tyrosyl-DNA phosphodiesterase 1 (TDP1): qHTS in cells in absence of CPT. DT40 Tdp1-/- hTDP1 cells, no CPT, ATP luminescence, 48 h. 15% of 420,000 active. AID 686978, 2013. Potency, µM (series often up to 46.2 µM), usual class: inhibitors; also: nearly all actives have a fitted effect of over 55% in size
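A cellular qHTS used chicken DT40 cells lacking endogenous Tdp1 but carrying stably transfected human TDP1. Compounds were applied without camptothecin, and cell growth kinetics were judged by ATP-dependent luminescence after ≥48 hr.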
TDP1 block – inhibitors of human tyrosyl-DNA phosphodiesterase TDP1; recombinant TDP1, AlphaScreen DNA substrate cleavage; Potency, µM (series often up to 130 µM), hits mostly inhibitors; 0.28% of 350,000 active; also: nearly all actives have a fitted effect of over 40% in size
Target sequence (Q9NUW8 whole entry, looked up): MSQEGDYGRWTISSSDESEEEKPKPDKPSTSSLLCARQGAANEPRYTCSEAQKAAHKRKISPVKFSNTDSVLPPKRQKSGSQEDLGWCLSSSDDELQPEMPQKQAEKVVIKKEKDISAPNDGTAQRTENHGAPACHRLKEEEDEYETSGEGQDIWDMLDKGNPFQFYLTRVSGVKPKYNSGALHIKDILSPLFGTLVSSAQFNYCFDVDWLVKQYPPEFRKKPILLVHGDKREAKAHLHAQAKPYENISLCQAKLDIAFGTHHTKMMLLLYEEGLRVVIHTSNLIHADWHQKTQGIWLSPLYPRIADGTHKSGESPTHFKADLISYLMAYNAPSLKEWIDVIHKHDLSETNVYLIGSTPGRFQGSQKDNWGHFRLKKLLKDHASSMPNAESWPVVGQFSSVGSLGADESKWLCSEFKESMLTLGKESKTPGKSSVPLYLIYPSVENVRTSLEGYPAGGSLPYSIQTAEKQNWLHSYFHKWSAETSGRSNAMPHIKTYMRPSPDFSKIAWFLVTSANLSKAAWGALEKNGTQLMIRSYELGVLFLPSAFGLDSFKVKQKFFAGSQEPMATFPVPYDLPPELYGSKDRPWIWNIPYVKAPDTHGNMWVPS
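Tdp1 1 nM final; 15 min RT w/ cpd; substrate 15 nM, 5 min; beads 10 ug/ml, 10 min; AlphaScreen read. Neg ctrl: no enzyme.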
RORg inh – ROR gamma (mouse) transcription inhibition; Drosophila S2 Gal4-RORgamma UAS-luciferase reporter, 20 h; Potency, µM (series often up to 53.6 µM), hits mostly inhibitors; P51450; AID 2551; 5.4% of 310,000 active; also: nearly all actives have a fitted effect of over 60% in size
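In this cell-based reporter format, copper sulfate (700 uM final) drives Gal4–ROR gamma fusion expression from a metallothionein promoter in Drosophila Schneider cells; compounds preincubated 1 hr, reporter read after 20 hr at ambient temperature.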
TDP1 cell CPT – DT40-hTDP1 cell growth loss with CPT; AID 686979; Potency, µM (titrated, usually from 46.2 µM), usual class: inhibitors; chicken DT40 Tdp1-/-;hTDP1 cells + 20 nM CPT, ATP luminescence, 48 h; 12% of 420,000 active; also: nearly all actives have a fitted effect of over 55% in size
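Chicken DT40 Tdp1-/- cells complemented with human TDP1, 400 cells/well, exposed to compounds plus 20 nM camptothecin for at least 48 h at 37 C; viability read as ATP content by CellTiter-Glo luminescence.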
Each line names hits and unclear results; the compound was inactive in the other large screens. Rows were chosen to be rich in hits. Some 19% of all compounds tested hit in one or more screens of this group. Calls follow the shape of the dose curve; as a rule, active = well fitted curve in the direction sought with a large enough effect; inconclusive = small, poorly fitted or top-dose-only effect, or another doubt; inactive = no such curve, though single readings can be large; an effect the other way counts as inactive or inconclusive.

Cc1cc(C)c(C#N)c(SCCS(=O)(=O)c2ccc(C(C)(C)C)cc2)n1	DT40 TDP1 no CPT 21µM, TDP1 cell CPT 13µM
Cc1onc(-c2c(Cl)cccc2Cl)c1C(=O)N/N=C(\N)COc1ccc(Cl)cc1	VP16 counter 0.5µM, DT40 TDP1 no CPT 5.2µM, RORg inh 0.45µM, TDP1 cell CPT 5.2µM
C/C(=N\NC(=O)c1ccccc1)c1ccc(N2CCOCC2)cc1	none
Cc1ccc(C(=O)NCC(=O)OCC(=O)Nc2cc(C)c(C)cc2[N+](=O)[O-])cc1	none
OCC1(Cc2ccc(F)cc2F)CCCN(CCCc2ccccc2)C1 (stereo not drawn)	DT40 TDP1 no CPT 14.6µM, TDP1 cell CPT inconclusive (no result: TDP1 block)
COc1ccccc1/C=C/CN1CCC(Oc2ccc(C(=O)N3CCCCC3)cc2)CC1	DT40 TDP1 no CPT 25.9µM, TDP1 cell CPT inconclusive
CCc1cccc(NC(=O)CN(C)S(=O)(=O)c2cccc3cccnc23)c1	DT40 TDP1 no CPT 16.4µM, TDP1 cell CPT 16.4µM
COc1ccccc1Cc1nc(-c2ccc(Br)o2)no1	DT40 TDP1 no CPT inconclusive, RORg inh inconclusive
CCOc1ccc(CNC(=O)c2ccc3c(c2)N(Cc2ccccc2)CCS3)cc1	DT40 TDP1 no CPT 13µM, TDP1 cell CPT inconclusive (no result: VP16 counter, RORg inh)
O=C(Nc1nccs1)Oc1ccccc1	none
Cc1nc(C)c(-c2ccc(SCC(=O)Nc3cccc(C)c3C)nn2)s1	DT40 TDP1 no CPT 21µM, TDP1 cell CPT 16µM (no result: VP16 counter, RORg inh)
CNC(=O)NC(=O)C(C)OC(=O)c1c2c(nc3ccccc13)/C(=C/c1cccs1)CC2 (stereo not drawn)	VP16 counter 0.13µM, DT40 TDP1 no CPT 18µM, RORg inh 0.63µM, TDP1 cell CPT 21µM
CSc1ncc(C(=O)Nc2cccc(Cl)c2C)c(C)n1	none (no result: TDP1 block)
Cc1ccc(CN(C)c2nc(-c3cccnc3)nc3ccccc23)o1	DT40 TDP1 no CPT 16µM, TDP1 cell CPT inconclusive
Cc1ccc(-c2nc(CSc3nncn4c3cc3occc34)c(C)o2)cc1	TDP1 cell CPT inconclusive (no result: VP16 counter, RORg inh)
O=C(C[C@@H]1C/C=C\C[C@H](NC(=O)OCC2c3ccccc3-c3ccccc32)C(=O)O[C@H](c2ccccc2)CNC1=O)NCCO	DT40 TDP1 no CPT 2.1µM, TDP1 cell CPT 2.6µM (no result: VP16 counter, RORg inh)
O=C(Cn1c(SCc2ccccc2F)nc2cccnc21)Nc1ccc(F)c(Cl)c1	DT40 TDP1 no CPT inconclusive, TDP1 cell CPT inconclusive (no result: VP16 counter, RORg inh)
CCOC(=O)c1cccc(NC(=O)Cc2ccc(NC(=O)N3CCCCc4ccccc43)cc2)c1	DT40 TDP1 no CPT 4.6µM, TDP1 cell CPT 5.2µM (no result: VP16 counter, RORg inh)
O=C(CSc1nnc(Cc2ccccc2)o1)Nc1ccc2c(c1)OCO2	none
CCOc1ccc(Nc2nc(Cc3nnc(SCC(=O)NCc4ccco4)n3CC)cs2)cc1	DT40 TDP1 no CPT 13µM, RORg inh inconclusive, TDP1 cell CPT 13µM
O=c1cc(-c2ccccc2O)oc2ccc3ccccc3c12	VP16 counter 7.1µM, DT40 TDP1 no CPT inconclusive, RORg inh 6.3µM, TDP1 cell CPT inconclusive
O=C(c1ccccc1)[C@@H]1O[C@H]1c1ccc(-c2ccccc2)cc1	DT40 TDP1 no CPT 4.2µM, TDP1 cell CPT 4.2µM
CCCN(C(=O)c1ccc2c(=O)n3c(nc2c1)CCCCC3)c1cccc(Cl)c1	DT40 TDP1 no CPT 16µM, TDP1 cell CPT inconclusive (no result: VP16 counter, RORg inh)
COc1ccc(N2CCN(C(=O)CS(=O)Cc3nc(-c4ccc(OC)c(OC)c4)oc3C)CC2)cc1 (stereo not drawn)	DT40 TDP1 no CPT inconclusive, TDP1 cell CPT inconclusive
COc1ccccc1/C=N/NC(=O)c1nnn(-c2nonc2N)c1-c1ccccc1	none (no result: VP16 counter, TDP1 block, RORg inh)
CCOc1cc(-c2ccc(OC(=O)c3ccccc3Cl)c(OC)c2)cc(=O)c2c(C)oc(C)c12	DT40 TDP1 no CPT inconclusive, TDP1 cell CPT inconclusive (no result: VP16 counter, RORg inh)
CCNC(=O)C1(C)CCCN(C(=O)c2cccc(C)c2C)C1 (stereo not drawn)	none (no result: VP16 counter, TDP1 block, RORg inh)
COc1ccc(NC(=O)N2CCC(C(=O)c3ccc4c(c3)OCCO4)CC2)cc1	DT40 TDP1 no CPT inconclusive
COCCCNC(=O)CCC(=O)Nc1ccc2nc(N3CCOCC3)cc(C)c2c1	none
